From PubChem BioAssay (NCI)
This is part of a sample that, as a whole, favours compounds with a hit. Of some 83,000 tested, about 20% had one in any assay.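 Single-dose data. Exposure time 48 hours. Values below 10 considered active.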 A number with no mark means an inactive call. Activity calls are given as the source filed them.

Experiments:
Test in all cases: NCI-60 one-dose screen, 48 h (100 = growth as untreated, 0 = no growth, -100 = all killed)
Conditions in all cases: 10 µM unless noted
[1] = system: SR leukemia
[2] = system: OVCAR-8 ovarian
[3] = system: OVCAR-4 ovarian
[4] = system: SK-OV-3 ovarian
[5] = system: IGROV1 ovarian
[6] = system: OVCAR-3 ovarian
[7] = system: HS 578T breast
[8] = system: NCI/ADR-RES ovarian
[9] = system: OVCAR-5 ovarian

SMILES | growth [1] | growth [2] | growth [3] | growth [4] | growth [5] | growth [6] | growth [7] | growth [8] | growth [9]
c1cc(OCCN2CCCC2)ccc1CNc1ccc2nc(CCC3CCCCC3)[nH]c2c1 | 7.84% (active) | 43% | 56.7% | 99.3% | 46.3% | 49.6% | 44.1% | 85% | 
CSc1ccc2c3c(n(C[C@H](O)CO)c(=O)c2c1)-c1ccccc1C3=O | 1.4% (active) | 33.3% | 85% | 81.6% | 52.5% | 76.5% | 83.3% | 56% | 62.2%
O=C(Nc1nc(Cl)nc(Nc2ccc(N3CCOCC3=O)cc2)n1)c1ccc(Cl)s1 | 7.06% (active) | 87.6% | 102% | 99% | 72.6% | 102% | 89.8% | 99% | 99%
COc1ccc2c(c1)CC[C@@H]1[C@@H]2CC[C@]2(C)c3c(cc(C#N)c4c3sc3ccccc34)C[C@@H]12 | 89.3% | 101% | 107% | 108% | 101% | 108% | 94.6% | 101% | 80.6%
COc1c2c(cc3c1C(=O)N[C@@H]1[C@@H](O)[C@@H](O)[C@H](O)C[C@@H]31)OCCO2 | 92.1% | 100% | 105% | 98.6% | 109% | 104% | 96.2% | 113% | 105%
COc1ccc(/C=C(\C(=O)NCc2cccnc2)S(=O)(=O)c2ccccc2)cc1OC | 17.4% | 28.3% | 42.1% | 81.1% | 19.7% | 19.7% | 59.3% | 83% | 45%
CS(=O)(=O)Nc1cc(-c2ccc3ncnc(Nc4ccc(F)c(Cl)c4)c3c2)ccc1Cl | 35.1% | 52% | 52.5% |  | -3.25% (active) | 36.3% | 18.9% | 41.6% | 53.9%
c1ccc2cc(Cn3cc(CSc4nc5ccccc5s4)nn3)ccc2c1 | 103% | 90.7% | 98.1% | 93.3% | 93.9% | 103% | 87.1% | 96.9% | 99.7%
CSc1ccc(N2C(=N)C(=S)N(c3ccc(C)cc3)C2=O)cc1 | 80.3% | 96.1% | 96.4% | 81.1% | 103% | 105% | 96% | 106% | 89%
O=S(=O)(N=C1C(Cl)=C(Cl)C(=NS(=O)(=O)c2ccccc2)C(Cl)=C1Cl)c1ccccc1 | 46.4% | 69% | 91.9% |  | 57.7% | 130% | 93.2% | 65.3% | 73.8%
Cc1ccc(NC(=O)c2sc3nc(C)c(C(O)c4ccccc4)cc3c2N)cc1 (stereo not given) | 1.92% (active) | 18.6% | 46.1% | 14.7% | 28.4% | 5.7% (active) | 9.32% (active) | 7.94% (active) | 34.6%
Cc1cccc(-c2nc(C(C)C)sc2-c2ccnc(NCCCNS(=O)(=O)c3ccc(Cl)cc3)c2)c1 | 54.6% |  | 82.8% | 72.9% | 70.5% | 76.8% | 82% | 58.9% | 95.3%
CCN(CC)CCN1C(=O)c2c(c3c4ccccc4[nH]c3c3ccc4ccccc4c23)C1=O | -22.5% (active) | -29.1% (active) | -79.5% (active) |  | 76.1% |  | 87.4% | -40.9% (active) | -85.8% (active)
Oc1ccc(-c2nc3ccc4[nH]ncc4c3c3c2CCCC3)c(F)c1 | -1.33% (active) | 38% | 51.3% | -6.45% (active) | 22.9% | 46.6% | 14.8% | 52% | 59.7%
NCCCNc1nc2ccccc2c2c(=O)c3cc(Cl)ccc3sc12 | -44.3% (active) | -48.4% (active) | 33.4% | 77.6% | -1.46% (active) | -60% (active) | 43% | -4.11% (active) | -11.5% (active)
CN(C)CCCC1(c2ccc(F)cc2)OCc2cc(-c3csc4ccccc34)ccc21 (stereo not given) | -8.7% (active) | -23.2% (active) | 26.4% | 81.9% | -31.1% (active) | -58.2% (active) | 19.3% | 37.9% | 37%
Cc1cc(C)c2c(c1)N(C)c1ncnc(-n3c(C)nc4cc(C)ccc43)c1CC2C (stereo not given) | 11.3% | 71.6% | 58.1% | 31.5% | 47.5% | 21.5% | 40.9% | 7.15% (active) | 91.2%
COc1cc(-c2cc(-c3ccc(Nc4nc(Nc5ccc(Cl)cc5)nc(Nc5ccc(Cl)cc5)n4)cc3)no2)cc(OC)c1OC | 15.7% | 76.4% | 78.8% | 90.7% | 71% | 86% | 62.9% | 80.4% | 77.8%
O=c1cc(C(F)(F)F)c2cc(-c3cc4ccccc4c(=O)o3)c(O)cc2o1 | 85.5% | 87% | 64% | 73.3% | 92.6% | 56.9% | 79.5% | 78.9% | 103%
